This is an account of results in PubChem BioAssay.

The nature of test [1]: inhibitors of TNFa-induced NFkB p65 translocation, primary screen, imaging, HUVEC, MLSMR starter and 10KST1 sets (AID 438).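 For inhibition: signal is the nuclear over cytoplasmic p65 intensity ratio per well.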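 Note: compound added about 3h40 before a 20 min TNFalpha stimulation.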 Particulars: HUVEC TNFa-induced p65 nuclear translocation; cell count: measured here: nuclei count (cytotoxicity indicator), at 2.08 µM; inhibition: at 2 µM, stronger effect = higher value, 0% TNFa-plus-vehicle, 100% no-TNFa wells.
Test [2] in a line: reduction of polyQ htt aggregates in cells – imaging, exon1htt(103Q)mCFP cells, high-content imaging, primary screen (AID 483;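 active = visual image review flags a hit and inhibition of aggregation exceeds 20%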;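 note: compound exposure lasted 3 days before fixation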;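 for nuclei count: percent of the per-plate median nuclei count of sample wells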). Particulars: exon1htt(103Q)mCFP cell line, aggregate imaging, at 2 µM; inhibition of aggregation: stronger effect = higher value; nuclei count: measured here: cell count, toxicity.
Test [3] can be described thus: endothelial E-selectin expression blockers – imaging, HUVEC, immunofluorescence, MLSMR starter and 10KST1 sets, primary screen (AID 487;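 active = visually confirmed hit in the image check and inhibition above 20%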;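 for inhibition: signal is fraction of cell area covered by stained E-selectin grains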;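 for nuclei count: 100% = median nuclei count of all wells on the same plate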). Particulars: HUVEC TNFalpha-induced E-selectin immunofluorescence imaging, at 2 µM; inhibition: stronger effect = higher value; nuclei count: measured here: cell number, toxicity.
In test [4] the target is Voltage-gated potassium channel subunit beta-2 (Rattus norvegicus) (UniProt P62483). Kind of test: inhibitors of rat Kvbeta2 reductase activity – biochemical, NADPH fluorescence, primary screen (AID 622;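 active = fluorescence slope higher than the sample average by over 3 SD, cut at about -0.22 in these data, passing the limit was not always enough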;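 note: slope of raw intensity against log time taken from 70 to 1610 s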). Particulars: recombinant KvBeta, 4-cyanobenzaldehyde reduction, at 10 µM, stronger effect = higher value.
Voltage-gated potassium channel subunit beta-2 (Rattus norvegicus), sequence (P62483 whole entry, looked up): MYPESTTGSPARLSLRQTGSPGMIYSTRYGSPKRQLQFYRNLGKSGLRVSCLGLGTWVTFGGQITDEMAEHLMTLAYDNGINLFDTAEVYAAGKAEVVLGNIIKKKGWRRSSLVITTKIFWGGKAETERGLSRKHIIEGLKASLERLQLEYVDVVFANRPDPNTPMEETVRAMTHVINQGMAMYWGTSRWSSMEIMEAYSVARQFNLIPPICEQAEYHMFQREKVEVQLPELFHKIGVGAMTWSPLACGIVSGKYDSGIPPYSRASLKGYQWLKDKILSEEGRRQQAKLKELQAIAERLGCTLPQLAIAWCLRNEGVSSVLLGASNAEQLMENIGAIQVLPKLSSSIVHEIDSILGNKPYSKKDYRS
Test [5] has the same target. Kind of test: enhancers of rat Kvbeta2 NADPH turnover – biochemical, NADPH fluorescence, primary screen (AID 623;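 active = NADPH fluorescence slope more negative than the mean of all samples by about 3 SD, 99.7% confidence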;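 note: fluorescence intensity change per second fitted from 20 to 320 s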). Particulars: Recombinant KvBeta, NADPH fluorescence decrease slope, 10 min; at 10 µM; stronger effect = lower value.
Test [6] concerns the target Alpha-2C adrenergic receptor (Homo sapiens) (UniProt P18825). Briefly: compounds altering alpha2C-coupled GIRK flux – cell-based, HEK293 alpha2C/GIRK1/2, thallium flux, primary screen (AID 624;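 active = fluorescence slope after compound addition differing from the mean of all screened samples at 99.7% confidence, in either direction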;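 note: slope of fluorescence ratio to pre-addition baseline per second over 15 to 24 s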). Particulars: thallium flux BTC fluorescence, at 10 µM, actives lie on both sides.
A short description of test [7]: blockers of RIG-like receptor reporter activation – cell-based, Sendai virus stimulus, luciferase, 10K MLSCN set, TLR/RLR signaling modifier project, primary screen (AID 602276;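 active = inhibition at or above 50% at 10 µM; inactive = inhibition below 50%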;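 note: firefly luciferase from ISG56 promoter only with Renilla not read in this screen; 0% = Sendai virus plus DMSO and 100% = medium plus DMSO without virus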). Particulars: HEK293 RL24 IRF3 luciferase reporter, at 10 µM, stronger effect = higher value.
Test [8] can be described thus: TLR3 IRF3 reporter activation blockers – cell-based, poly I:C stimulus, luciferase, 10K MLSCN set, primary screen (AID 602277;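 active = inhibition of the reporter signal at or above 50%; inactive = inhibition below 50%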). Particulars: HEK293-TLR3 RL24 IRF3 luciferase reporter, at 10 µM, stronger effect = higher value. On the technique in general: Reporter assays use an easily measured gene product as a stand-in for the process of interest.

As usually defined, the inhibition is the change of the read-out against control, counted positive when it falls.

Each structure is given as a SMILES string. Activity calls are given as the source filed them.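 Rule for the calls, unless noted: active = inhibition above 20% together with a positive visual image hit; inconclusive = visual image hit but inhibition not above 20%; inactive = no visual image hit.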

Alpha-2C adrenergic receptor (Homo sapiens), sequence (P18825 whole entry, looked up): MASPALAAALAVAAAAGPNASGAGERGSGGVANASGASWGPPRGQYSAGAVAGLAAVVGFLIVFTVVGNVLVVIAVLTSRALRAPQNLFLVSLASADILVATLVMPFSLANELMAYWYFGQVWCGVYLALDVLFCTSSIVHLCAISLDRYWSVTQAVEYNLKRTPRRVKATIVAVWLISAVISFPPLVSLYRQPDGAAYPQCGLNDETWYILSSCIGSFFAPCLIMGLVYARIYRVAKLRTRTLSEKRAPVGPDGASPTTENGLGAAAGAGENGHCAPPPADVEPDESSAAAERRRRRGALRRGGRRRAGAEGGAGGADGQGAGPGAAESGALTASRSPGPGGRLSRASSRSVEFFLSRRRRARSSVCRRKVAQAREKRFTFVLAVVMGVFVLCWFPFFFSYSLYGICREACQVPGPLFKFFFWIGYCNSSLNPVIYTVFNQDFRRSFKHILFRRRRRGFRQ

Regarding `COc1ccccc1S(=O)(=O)Cc1ccc(C(=O)N2CCN(c3ccccn3)CC2)o1`, in test [1], the cell count was determined as 624. Also, the inhibition in test [1] is -4% (inactive); in test [3], -53.1% (inactive); in test [7], 20.6% (inactive); in test [8] it was 15.8% (inactive). Also, in test [2], the inhibition of aggregation was 0.9% (inactive). The nuclei count amounted to 106% in test [2] and 104% in test [3]. Besides, the fluorescence slope in test [4] is -0.517 (inactive). Besides, the NADPH fluorescence slope in test [5] is -3.4e-05 (inactive). In test [6], the slope was 0.00659 (inactive).
For `Cn1c(CN2CCOCC2)nnc1SCC(=O)NCCc1ccccc1`, the cell count in test [1] stood at 444. In addition, the inhibition in test [1] was -1% (inactive); in test [3] it was -161% (inactive); in test [7], -8.38% (inactive); in test [8], -42.9% (inactive). Besides, the inhibition of aggregation in test [2] was 0.2% (inactive). Moreover, the nuclei count in test [2] is 118%; in test [3], 210%. In addition, the fluorescence slope in test [4] was -0.613 (inactive). Also, the NADPH fluorescence slope in test [5] is 6.8e-06 (inactive). Further, the slope in test [6] is 0.00528 (inactive).
Regarding `COc1ccccc1NC(=O)C1(C)Cc2ccccc2C(=O)O1` (stereo not drawn), in test [1], the cell count was determined as 640. The inhibition is 12.4% (inactive) in test [1], 46.9% (inactive) in test [3], -6.71% (inactive) in test [7] and -2.97% (inactive) in test [8]. For the same compound, the inhibition of aggregation in test [2] is -26.4% (inactive). Besides, the figures for the nuclei count in test [2] and in test [3] were 119% and 106%, respectively. Moreover, the fluorescence slope in test [4] was -0.584 (inactive). Moreover, the NADPH fluorescence slope in test [5] is -3.4e-05 (inactive). The slope in test [6] was 0.00673 (inactive).
On to `c1ccc(CSCc2cn3ccsc3n2)cc1`, for which the cell count in test [1] is 664. Besides, the inhibition in test [1] is 1.2% (inactive); in test [3], -84.7% (inactive); in test [7], -50.3% (inactive); in test [8], -132% (inactive). The inhibition of aggregation in test [2] is 5.1% (inactive). For the same compound, the nuclei count in test [2] was 107%; in test [3], 131%. For the same compound, the fluorescence slope in test [4] was -0.583 (inactive). Moreover, the NADPH fluorescence slope in test [5] is -4.2e-05 (inactive). Besides, the slope in test [6] is 0.00621 (inactive).
As for `O=C(NC(=O)c1ccc(Cl)cc1)Nc1cc(N2CCCCC2)ncn1`, the cell count in test [1] amounted to 333. In addition, the inhibition in test [1] was 5.5% (inactive); in test [3], -70% (inactive); in test [7], 13.2% (inactive); in test [8] it was 9.71% (inactive). The inhibition of aggregation in test [2] is 11.3% (inactive). Besides, the nuclei count came out at 85.1% in test [2] and 89.5% in test [3]. Also, the fluorescence slope in test [4] was -0.48 (inactive). Besides, the NADPH fluorescence slope in test [5] is -4.9e-05 (inactive). The slope in test [6] is 0.00674 (inactive).
Regarding `CN1CCN(S(=O)(=O)c2ccc(NC(=O)Nc3cccc(Cl)c3)cc2)CC1`, in test [1], the cell count came out at 468. Besides, the inhibition in test [1] is 0.3% (inactive); in test [3] it was 36.5% (inactive); in test [7], -1.37% (inactive); in test [8], -11.1% (inactive). Besides, the inhibition of aggregation in test [2] is -4.4% (inactive). In addition, the nuclei count in test [2] was 91.8%; in test [3], 114%. The fluorescence slope in test [4] was -0.614 (inactive). In addition, in test [5], the NADPH fluorescence slope was -3e-05 (inactive). Further, the slope in test [6] was 0.00476 (inactive).
As to `Cc1nc2oc3c(NCc4ccccn4)ncnc3c2c2c1COC(C)(C)C2`, the cell count in test [1] worked out at 366. For the same compound, the inhibition was -2.9% (inactive) in test [1], -75.4% (inactive) in test [3], 9.92% (inactive) in test [7] and 12.7% (inactive) in test [8]. Further, in test [2], the inhibition of aggregation is 2.7% (inactive). For the same compound, the nuclei count in test [2] was determined as 78.1%; in test [3], 117%. Moreover, the fluorescence slope in test [4] was -0.431 (inactive). For the same compound, the NADPH fluorescence slope in test [5] is -4.2e-06 (inactive). In test [6], the slope was 0.00661 (inactive).
`CCCCOc1ccc(-c2nnn(C(C)(C)C(=O)OC)n2)cc1`: the cell count in test [1] stood at 602. Besides, the inhibition in test [1] is -6.3% (inactive); in test [3] it was 1.6% (inactive); in test [7] it was -33.8% (inactive); in test [8], -125% (inactive). In addition, the inhibition of aggregation in test [2] is 7% (inactive). The nuclei count was found to be 67.8% in test [2] and 102% in test [3]. In addition, in test [4], the fluorescence slope was -0.502 (inactive). The NADPH fluorescence slope in test [5] was -0.00029 (active). Also, the slope in test [6] is 0.0068 (inactive).
